Assay outcomes (PubChem)
Compounds with a hit are over-represented: about 3.7% of the library has one in this group of screens.
BoNT-A LC inh2 – blocks Botulinum neurotoxin A light chain protease; multiplex microsphere protease substrate cleavage, flow cytometry; inhibition, % at 10 µM; 360,000 tested, 0.17% active
BoNT-F LC inh – blocks Botulinum neurotoxin F light chain protease; Multiplex microsphere protease cleavage assay, flow cytometry; inhibition, % at 10 µM; 360,000 tested, 0.22% active; in the data active = inhibition above about 35%, passing the limit was not always enough; inconclusive = no clear call, values can overlap the other calls
Autofluor counter – compound fluorescence in toxin protease inhibitor counterscreen; compound autofluorescence counterscreen, microsphere flow cytometry; stronger effect = higher value; fluorescence intensity (concentration not given with the values); 360,000 tested, 3.1% active; AID 624483; in the data active = fluorescence intensity above about 16000; inconclusive = no clear call, values can overlap the other calls
Anthrax LF prot – blocks Bacillus anthracis lethal factor protease | inhibition, % at 10 µM | P15917 | AID 588501 | 360,000 tested, 0.12% active | multiplex microsphere protease cleavage assay, LF
MazEF act – increases E. coli MazEF RNase cleavage of RNA. FAM/BHQ RNA-DNA oligo cleavage fluorescence, 5 h. activation, % at 20 µM. AID 504720. 350,000 tested, 0.32% active. P0AE70; in the data active = activation above about 50%
A number is an active result; i = inactive; ? = inconclusive; nt = no result given. Cut-off read from the data, not from the text of the source, unless noted: active = inhibition above about 30%; inconclusive = no clear call, values can overlap the other calls; inactive = below that.

SMILES	BoNT-A LC inh2	BoNT-F LC inh	Autofluor counter	Anthrax LF prot	MazEF act
COc1ccc(C2N(C(=O)N3CCOCC3)CCN2S(=O)(=O)c2ccc(C)cc2)cc1 (configuration not stated)	i	i	22397	i	i
CCOc1cccc(NC(=O)C(Cc2cccs2)c2nn[nH]n2)c1 (configuration not stated)	i	i	20016	i	i
CC(C)(C)OC(=O)C[C@H]1C/C=C\C[C@@H](CC(=O)N(CCO)Cc2ccccc2)C(=O)NC[C@@H](c2ccccc2)OC1=O	i	i	i	i	i
COC(=O)c1ccc2nc(-c3ccccc3)c(Cc3ccccc3OC)n2c1	i	i	i	i	nt
COc1ccc(-c2cc(=O)oc3c(C)c(OC(=O)c4cccs4)ccc23)cc1	i	i	i	i	109.5
Cc1ccsc1C(=O)OCC(=O)NCc1cccs1	i	i	i	i	i
CC1(C)CC(=O)c2c(nn(-c3ccccc3)c2-c2ccncc2)C1	?	i	22472	i	i
COc1ccc(C2C(C(=O)N3CCOCC3)=C(C)NC3=C2C(=O)CC(C)(C)C3)c(OC)c1 (configuration not stated)	i	i	i	i	i
Cc1ccc(Cc2c(C(C)(C)C)nc3cc(C)c(Br)c(C)n23)cc1	i	i	i	i	nt
CCCc1cc(=O)n2[nH]c(C)cc2n1	i	i	24507	i	i
CCOC(=O)N1CCN(CCC(=O)Nc2cc(C)ccc2C)CC1	i	i	i	i	i
Cc1cc(N)ccc1N1CCCC1	i	i	i	i	i
CCOC(=O)Nc1cc(N)ncn1	i	i	i	i	i
CCCCOC(=O)c1ccc(NC(=O)COC(=O)C2CC2C)cc1 (configuration not stated)	i	i	i	i	i
Cc1cc([N+](=O)[O-])nn1Cn1nc([N+](=O)[O-])cc1C	i	i	i	i	i
O=S(=O)(NC1CCCCCC1)c1cccc2cccnc12	i	i	16645	i	i
Cc1ccc(-c2nnn(CC(=O)N(CC(=O)NCC3CCCO3)c3ccc(F)c(Cl)c3)n2)o1 (configuration not stated)	i	i	25388	i	i
CCOC(=O)c1nnc(-c2ccccc2)nc1NCc1ccccc1	i	i	24408	i	i
CC(C(=O)Nc1ccc(Br)cc1)N(C)CC(=O)NCc1ccco1 (configuration not stated)	i	i	i	i	i
O=C(NCCc1ccncc1)c1ccccc1F	i	i	21712	i	i
Cc1nc2sc(C(=O)O)c(N)c2c2c1COC(C)(C)C2	i	i	i	i	i
Cn1c(SCc2ccc(Cl)cc2Cl)nc(C(F)(F)F)cc1=O	i	i	i	i	i
CN(CCO)c1cc(Sc2nc3ccccc3s2)c2nonc2c1[N+](=O)[O-]	i	i	21417	i	i
CCOc1ccc2nc(SCC(=O)Nc3ccc4[nH]c(=O)[nH]c4c3)[nH]c2c1	i	i	i	i	i
COc1ccc(C2C(C(=O)N3CCN(C)CC3)c3cc(OC)c(OC)cc3C(=O)N2C)cc1 (configuration not stated)	i	i	i	i	i
SMILES	BoNT-A LC inh2	BoNT-F LC inh	Autofluor counter	Anthrax LF prot	MazEF act
CCOC(=O)/C(C#N)=N\Nc1cc(Cl)ccc1OC	i	i	i	i	326
CC(C)(C)c1ccc(-c2nc3c(C#N)c(-c4ccc5c(c4)OCO5)ccn3n2)cc1	i	i	20531	i	i
O=C(NCCCCO)c1c(-c2ccccc2)oc2c1C(OCCCCCO)CCC2 (configuration not stated)	i	i	i	i	nt
O=C(Cn1nc(C(F)(F)F)c2c1CCCC2)NC1CCCC1	i	i	23402	i	i
CCN(CC)c1ccc2cc(C(=O)NNC(=O)c3ccc(S(=O)(=O)N4CCCCC4)cc3)c(=O)oc2c1	i	i	i	i	75
CCN(CC(=O)Nc1ccc(C(=O)OC)cc1)C1CCCCC1	i	i	i	i	157.3
CN(C)CCNS(=O)(=O)c1ccc2c3c(cccc13)C(=O)N2	i	i	i	i	i
CCN1CCN(C(=O)c2cn(CCOC)c(=O)c3c2c2ccccc2n3C)CC1	i	i	21067	i	i
Cc1ccc(C)n1-c1ccc(-c2nnco2)cc1	i	i	i	i	nt
COc1cc(Nc2ccn3nccc3n2)cc(OC)c1OC	i	i	i	i	nt
O=C(COc1ccc(Br)cc1Cl)N1CCN(c2ncccn2)CC1	i	i	i	i	i
CC1CCC(NC(=O)C2c3ccccc3C(=O)N2CCCN2CCOCC2)CC1 (configuration not stated)	?	i	24072	i	i
Cc1ccc2cc(C(c3nnnn3CC3CCCO3)N3CCc4ccccc4C3)c(=O)[nH]c2c1 (configuration not stated)	i	i	22554	i	i
Cc1nnsc1C(=O)Nc1ccccc1Cl	i	i	21871	i	i
CCCC(=O)Nc1cccc(NC(=O)c2ccc(C)c([N+](=O)[O-])c2)c1	?	i	23307	i	i
Cc1cc(C(=O)NCc2ccccc2)c(=O)[nH]c1C	i	i	23927	i	i
Cc1onc(-c2c(F)cccc2Cl)c1C(=O)OCC(=O)N(C)c1ccccc1	i	i	i	i	i
CC(=O)NC1CC2CCCC(C1)N2C(=O)Nc1ccc(Cl)cc1 (configuration not stated)	i	i	i	i	i
CC1(C(=O)NS(=O)(=O)c2cccc(C#N)c2)CCN1C(=O)c1ccc(C2CCCCC2)cc1 (configuration not stated)	i	i	i	i	nt
c1ccc2c(c1)NC1(CCCCCC1)n1c-2nc2ccccc21	nt	nt	nt	nt	i
CCCCCCCCCn1c2c(c(=N)c3c1CCC3)CCC2	i	i	i	i	i
O=C1c2ccccc2C(c2nnnn2-c2ccc3c(c2)OCCO3)N1Cc1ccco1 (configuration not stated)	i	i	i	i	nt
CCOc1ccc(/C=C/c2[nH]c(=O)[nH]c(=O)c2[N+](=O)[O-])cc1	i	i	i	i	i
Fc1ccc(CNc2ccc(CNc3ncn[nH]3)cc2)cc1	i	i	21380	i	i
O=[N+]([O-])c1ccc(Cl)c(/C=N/n2c(-c3ccncc3)n[nH]c2=S)c1	i	?	i	37.4	i
SMILES	BoNT-A LC inh2	BoNT-F LC inh	Autofluor counter	Anthrax LF prot	MazEF act
CC1CCCC(C)N1C(=O)Cc1ccccc1 (configuration not stated)	i	i	i	i	i
CC(O)C(NS(=O)(=O)c1ccc(Cl)cc1)C(=O)OCC(=O)c1c[nH]c2ccccc12 (configuration not stated)	i	i	i	i	i
O=C1CSC(c2cn(-c3ccccc3)nc2-c2cc3ccccc3oc2=O)N1Cc1ccco1 (configuration not stated)	?	i	23471	i	i
COc1ccc(OC)c(NC(=O)COC(=O)CCCN=C2NS(=O)(=O)c3ccccc32)c1	i	i	i	i	i
CCCCCCCCN1C(=O)[C@H](CC(=O)NCc2cccc(C(F)(F)F)c2)C[C@@]2(C(=O)OC)CCCCC=C12	i	i	i	i	nt
COC(=O)c1sc(NC(=O)COc2ccc(C)cc2)nc1C	i	i	20397	i	i
